Inhibition and activation data for 30 molecules are collected here from PubChem BioAssay.

Assay [1] has as its target Receptor-interacting serine/threonine-protein kinase 2 (Homo sapiens) (UniProt O43353). The assay is described as follows: inhibitors of RIPK2 association with NOD2 – fluorescence, CHO cells, BLA complementation, triplicate, confirmation (AID 624370;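 active = mean inhibition across replicates above a set limit taken from the earlier primary screen, cut at about 21% in these data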;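 also: 0% = DMSO-only wells and the high end = clavulanate BLA-blocked wells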). As to conditions: CCF4 FRET, at 4.98 µM, active compounds read high.
Assay [2] in a line: BLA reporter readout interference – cell-based, CHO-K1 CMV-bla, CCF4 FRET, fluorescence, artefact control for NOD2-RIPK2 interaction inhibitor project, confirmation (AID 624371;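 active = mean inhibition above the low-control mean inhibition plus three low-control SD, cut at about 11% in these data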;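 also: 0% = DMSO only wells and 100% = clavulanate high control wells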). As to conditions: CCF4 FRET ratio, counterscreen, at 4.98 µM, active compounds read high. On the technique in general: A counterscreen serves to expose hits that act by an unwanted route or on another target.

Assay [3] addresses Nuclear receptor coactivator 1 (Homo sapiens) (UniProt Q15788). The assay is described as follows: NCOA1 GAL4-fusion reporter inhibition – cell-based, luminescence, quadruplicate, confirmation (AID 588820;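 active = mean inhibition above 46.68%, the untreated control wells mean plus 3 SD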;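 also: 0% = DMSO wells and 100% = gossypol 36 µM treated wells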). The following applies: HEK293 GAL4-SRC1 luciferase reporter, at 3.6 µM, active compounds read high. In general terms: In a reporter assay the amount or activity of a reporter protein is the signal.

A short description of assay [4]: repression of VP16-driven luciferase reporter – cell-based, luminescence, high throughput, counter-screen for SRC1 inhibitor project (AID 588824; in the data active = inhibition above about 25%). As to conditions: cell-based VP16 transactivation luciferase luminescence; at 3.6 µM; active compounds read high.
Assay [5] relates to transactivating tegument protein VP16 (Human herpesvirus 1). Nature of the assay: compounds suppressing VP16-driven luciferase signal – cell-based, luminescence, single concentration, counter-screen for SRC2 inhibitor project (AID 652007; in the data active = inhibition above about 36%). As to conditions: cell-based VP16 transactivation luciferase reporter, at 8.9 µM, active compounds read high.
For assay [6], the target named is Nuclear receptor coactivator 2 (Homo sapiens) (UniProt Q15596). Nature of the assay: inhibition of GAL4-SRC2 driven luciferase expression – cell-based, luminescence, HEK293, triplicate, confirmation (AID 652008;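 active = mean inhibition above 46.5%, the solvent-only control mean plus 3 SD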;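 also: 0% = DMSO-treated cells and 100% = Gossypol at 36 µM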). As to conditions: HEK293 GAL4-SRC2 luciferase reporter, at 8.9 µM, active compounds read high.
The target in assay [7] is Galanin receptor type 2 (Homo sapiens) (UniProt O43603). The assay is described as follows: blockers of human galanin receptor 2 – cell-based, confirmation (AID 866; in the data active = inhibition above about 27%;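 also: cells stimulated with galanin at about its EC80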). The following applies: GALR2-expressing cells, antagonist mode, at 4 µM, active compounds read high.
A short description of assay [8]: nonspecific BLA reporter inhibition – CHO NFAT-bla cells, FRET readout, counter-screen for GALR2 antagonist project, confirmation (AID 867;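 active = inhibition above the mean inhibition across tested compounds plus 3 SD, cut at about 27% in these data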;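 also: 0% = 500 nM thapsigargin stimulated wells and 100% = unstimulated BSA only wells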). As to conditions: beta-lactamase FRET, thapsigargin-stimulated, at 4.2 µM, active compounds read high.
Assay [9] is described as follows: StAR promoter reporter inhibitors, counter-screen for LRH-1 inverse agonist project, cell-based, luminescence, high throughput (AID 651611; in the data active = inhibition above about 28%). As to conditions: StAR promoter luciferase reporter counterscreen, at 3.6 µM, active compounds read high.
Assay [10] has as its target Nuclear receptor subfamily 5 group A member 2 (Homo sapiens) (UniProt O00482). Nature of the assay: NR5A2 activity suppression in reporter cells – cell-based, luminescence, confirmation (AID 651613; in the data active = inhibition above about 42%;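 also: HEK293T cells co-transfected with LRH-1 and StAR promoter luciferase reporter; 0% = vehicle wells and 100% = parental cells lacking receptor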). As to conditions: cell-based LRH-1 luciferase reporter, inverse agonism; at 3.6 µM; active compounds read high.
Assay [11] concerns the target Steroidogenic factor 1 (Homo sapiens) (UniProt Q13285). The assay is described as follows: inverse agonism at SF1 nuclear receptor – cell-based, luminescence, high throughput, counter-screen for LRH-1 inverse agonist project (AID 651614; in the data active = inhibition above about 44%;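 also: cells cotransfected with StAR promoter reporter and SF1 expression vector; 0% = vehicle on cells with receptor and 100% = vehicle on cells lacking receptor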). The following applies: cell-based SF1 luciferase reporter, at 3.6 µM, active compounds read high.
Assay [12] is described as follows: compounds suppressing VP16-driven luciferase signal – cell-based, luminescence, high throughput, counter-screen for LRH-1 inverse agonist project (AID 651615; in the data active = inhibition above about 33%). The following applies: Gal4-VP16 luciferase reporter cells, at 3.6 µM, active compounds read high.
Assay [13] deals with (Lyso)-N-acylphosphatidylethanolamine lipase (Mus musculus) (UniProt Q8VD66). Nature of the assay: mouse ABHD4 hydrolase blockers, triplicate – biochemical, fluorescence polarization, confirmation (AID 720658;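 active = mean inhibition across replicates above the hit cutoff set in the primary screen, cut at about 30% in these data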;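 also: 0% = wild-type ABHD4 with DMSO and 100% = catalytically dead S159A mutant with DMSO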). The following applies: purified mABHD4, FP-Rh probe fluorescence polarization; at 8.92 µM; active compounds read high. For orientation: In fluorescence polarisation assays a small probe gives low polarisation when free and higher when bound to something large.

Assay [14] has as its system DAF-12 nuclear receptor (Heterodera glycines), GAL4-LBD fusion. The assay is described as follows: hgDAF-12 GAL4 fusion reporter activation, retest – cell-based, luminescence, HEK293, GAL4-LBD fusion, confirmation (AID 743050;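 active = mean activation over triplicate wells above the hit cutoff derived from the earlier primary screen, cut at about 11% in these data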;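 also: 0% = DMSO low control and 100% = 2 mM sodium butyrate high control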). The following applies: HEK293 GAL4-hgDAF12 luciferase reporter, agonist mode; at 6.8 µM; active compounds read high; percent of butyrate response.
Assay [15] deals with Oxysterols receptor LXR-beta (Homo sapiens) (UniProt P55055). Nature of the assay: nonspecific reporter activation via LXR – cell-based, luminescence, HEK293, H. glycines campaign, counter-screen for hgDAF-12 agonist project, confirmation (AID 743051;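 active = mean activation of the triplicate above a set limit carried over from the primary screen, none filed active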). As to conditions: HEK293 Gal4-LXR luciferase reporter, 24 h; at 6.8 µM; active compounds read high.
For assay [16], the target named is Photoreceptor-specific nuclear receptor (Homo sapiens) (UniProt Q9Y5X4). Nature of the assay: retest of NR2E3-NCOR disrupting agonists – cell-based, luminescence, CHO-S two-hybrid, confirmation (AID 624378;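 active = average inhibition above a cutoff equal to the mean inhibition of all tested compounds plus one SD, cut at about 70% in these data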;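 also: 0% = DMSO in NR2E3 cells and 100% = DMSO in cells lacking NR2E3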). As to conditions: CHO-S mammalian two-hybrid NR2E3-NCOR, luciferase luminescence; at 3.98 µM; active compounds read high.
The nature of assay [17]: nonselective effects on VP16 transactivation – cell-based, luminescence, CHO-S, high throughput, counter-screen for NR2E3 agonist project, confirmation (AID 624379).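 Also: 0% = DMSO with VP16-transfected cells and 100% = DMSO with cells lacking VP16; higher means less reporter light so more repression of VP16 activity.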 The following applies: CHO-S GAL4-VP16 luciferase reporter, at 3.98 µM, active compounds read high.
The nature of assay [18]: reduced OD of V66 E. coli with T4 gene 2 phage – absorbance, RecBCD inhibitor project, confirmation (AID 651982;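 active = mean inhibition over triplicates exceeding the hit threshold derived in the original primary screen, cut at about 11% in these data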). As to conditions: E. coli V66 + T4 2- phage, growth OD; at 11.9 µM; active compounds read high.
Assay [19] is described as follows: bacterial growth inhibition – absorbance, high throughput, counter-screen for RecBCD inhibitor project (AID 651983; in the data active = inhibition above about 20%;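 also: E. coli strain V66 grown with compound alone and no phage infection; 0% = bacteria with DMSO vehicle only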). The following applies: E. coli viability, absorbance (OD) growth; at 11.9 µM; active compounds read high.
The nature of assay [20]: reduced optical density, T4-challenged addAB+ bacteria – absorbance, E. coli V3065, T4 phage, counter-screen for RecBCD inhibitor project, confirmation (AID 651984;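 active = mean inhibition above the solvent-only control wells' mean plus 3 SD, cut at about 22% in these data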;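 also: higher means less bacterial growth from phage killing when AddAB is blocked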). As to conditions: E. coli expressing H. pylori AddAB + T4 phage, OD growth; at 11.9 µM; active compounds read high; gene 2 mutant T4, recBCD-deleted host.
The nature of assay [21]: VP16-driven transactivation reporter suppression – cell-based, luminescence, HEK293, counter-screen for COUP-TFII antagonist project (AID 687007; in the data active = inhibition above about 13%). The following applies: HEK293 Gal4-VP16 luciferase reporter, at 8.5 µM, active compounds read high.
Assay [22] concerns the target COUP transcription factor 2 (Homo sapiens) (UniProt P24468). Nature of the assay: retest of COUP-TFII reporter suppressors – cell-based, luciferase reporter, HEK293, triplicate, confirmation (AID 687008;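 active = mean inhibition over three repeats above a set limit taken from the earlier primary screen, cut at about 38% in these data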;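 also: 100% = cells given the luciferase reporter alone without the COUP-TF2 vector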). As to conditions: HEK293 NGFI-A luciferase reporter, luminescence; at 8.5 µM; active compounds read high.

Molecules are shown by their SMILES. Unmarked numbers belong to inactive results. The list shows a part of the results. Activity calls are given as the source filed them.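 The calls were made as follows, unless noted: active = mean inhibition above a cutoff equal to the average over all tested compounds plus one standard deviation (cut at about 70% in these data); inactive = the rest.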

Chain of Photoreceptor-specific nuclear receptor (Homo sapiens) (Q9Y5X4 whole entry, looked up): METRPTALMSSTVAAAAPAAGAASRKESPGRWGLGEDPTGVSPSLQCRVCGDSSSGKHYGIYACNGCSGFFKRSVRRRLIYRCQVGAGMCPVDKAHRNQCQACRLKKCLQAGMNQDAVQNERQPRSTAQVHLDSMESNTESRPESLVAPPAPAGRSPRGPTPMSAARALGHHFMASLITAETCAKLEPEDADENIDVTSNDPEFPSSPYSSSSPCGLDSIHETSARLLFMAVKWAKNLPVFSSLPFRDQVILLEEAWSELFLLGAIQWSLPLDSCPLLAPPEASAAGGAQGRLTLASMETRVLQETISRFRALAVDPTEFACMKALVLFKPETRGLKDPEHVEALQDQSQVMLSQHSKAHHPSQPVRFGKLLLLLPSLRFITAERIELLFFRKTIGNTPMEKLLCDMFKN
Chain of Nuclear receptor coactivator 2 (Homo sapiens) (Q15596 whole entry, looked up, the tested form may be a part): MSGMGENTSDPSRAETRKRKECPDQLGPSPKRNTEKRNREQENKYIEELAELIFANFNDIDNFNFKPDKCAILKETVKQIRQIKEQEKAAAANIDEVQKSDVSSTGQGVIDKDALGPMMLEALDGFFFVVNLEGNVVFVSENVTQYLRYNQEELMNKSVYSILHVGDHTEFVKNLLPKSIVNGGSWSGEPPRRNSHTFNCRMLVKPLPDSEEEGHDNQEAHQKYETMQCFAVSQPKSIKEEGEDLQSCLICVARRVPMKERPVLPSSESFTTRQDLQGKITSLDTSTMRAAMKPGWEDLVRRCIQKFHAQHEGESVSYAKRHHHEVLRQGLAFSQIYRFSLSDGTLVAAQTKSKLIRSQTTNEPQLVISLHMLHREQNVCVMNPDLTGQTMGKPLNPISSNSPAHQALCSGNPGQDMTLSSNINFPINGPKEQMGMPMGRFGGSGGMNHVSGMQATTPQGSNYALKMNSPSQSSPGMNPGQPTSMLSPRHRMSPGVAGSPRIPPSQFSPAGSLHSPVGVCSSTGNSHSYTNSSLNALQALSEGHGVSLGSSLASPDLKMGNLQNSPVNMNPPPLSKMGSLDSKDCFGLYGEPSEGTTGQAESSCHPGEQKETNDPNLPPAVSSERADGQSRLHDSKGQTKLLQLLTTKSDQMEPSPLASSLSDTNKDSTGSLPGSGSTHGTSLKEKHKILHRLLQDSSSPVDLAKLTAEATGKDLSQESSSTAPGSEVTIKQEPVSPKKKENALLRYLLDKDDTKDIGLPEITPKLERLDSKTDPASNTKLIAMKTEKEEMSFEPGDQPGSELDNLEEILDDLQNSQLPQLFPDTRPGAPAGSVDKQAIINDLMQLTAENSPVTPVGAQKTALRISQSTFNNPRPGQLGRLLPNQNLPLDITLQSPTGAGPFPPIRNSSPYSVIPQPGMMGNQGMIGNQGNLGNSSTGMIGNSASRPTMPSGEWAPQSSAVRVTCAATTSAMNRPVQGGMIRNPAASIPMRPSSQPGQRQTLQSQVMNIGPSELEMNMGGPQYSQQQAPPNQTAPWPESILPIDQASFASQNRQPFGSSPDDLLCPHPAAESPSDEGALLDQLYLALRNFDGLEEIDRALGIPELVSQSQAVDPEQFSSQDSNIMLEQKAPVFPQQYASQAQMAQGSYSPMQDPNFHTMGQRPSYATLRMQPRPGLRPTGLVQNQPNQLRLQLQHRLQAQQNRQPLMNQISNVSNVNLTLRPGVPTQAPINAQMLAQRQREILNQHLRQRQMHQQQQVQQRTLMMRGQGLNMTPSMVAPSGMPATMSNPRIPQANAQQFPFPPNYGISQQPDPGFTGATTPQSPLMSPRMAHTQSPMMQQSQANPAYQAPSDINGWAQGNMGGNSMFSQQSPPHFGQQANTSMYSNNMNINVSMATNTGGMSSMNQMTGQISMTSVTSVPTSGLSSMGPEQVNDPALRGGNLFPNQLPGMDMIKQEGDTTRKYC
Chain of COUP transcription factor 2 (Homo sapiens) (P24468 whole entry, looked up): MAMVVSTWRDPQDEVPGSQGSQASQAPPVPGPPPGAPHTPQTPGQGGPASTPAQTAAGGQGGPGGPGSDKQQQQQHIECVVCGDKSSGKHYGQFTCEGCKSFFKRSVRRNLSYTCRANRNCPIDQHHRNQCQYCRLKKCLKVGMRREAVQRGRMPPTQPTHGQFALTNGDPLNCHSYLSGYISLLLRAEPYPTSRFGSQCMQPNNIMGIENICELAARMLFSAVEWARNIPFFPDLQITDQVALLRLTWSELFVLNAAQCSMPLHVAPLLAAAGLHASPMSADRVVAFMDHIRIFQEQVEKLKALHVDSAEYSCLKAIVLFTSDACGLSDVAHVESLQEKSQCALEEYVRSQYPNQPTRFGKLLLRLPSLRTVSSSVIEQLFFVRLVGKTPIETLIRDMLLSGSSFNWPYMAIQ
Chain of Nuclear receptor coactivator 1 (Homo sapiens) (Q15788 whole entry, looked up, the tested form may be a part): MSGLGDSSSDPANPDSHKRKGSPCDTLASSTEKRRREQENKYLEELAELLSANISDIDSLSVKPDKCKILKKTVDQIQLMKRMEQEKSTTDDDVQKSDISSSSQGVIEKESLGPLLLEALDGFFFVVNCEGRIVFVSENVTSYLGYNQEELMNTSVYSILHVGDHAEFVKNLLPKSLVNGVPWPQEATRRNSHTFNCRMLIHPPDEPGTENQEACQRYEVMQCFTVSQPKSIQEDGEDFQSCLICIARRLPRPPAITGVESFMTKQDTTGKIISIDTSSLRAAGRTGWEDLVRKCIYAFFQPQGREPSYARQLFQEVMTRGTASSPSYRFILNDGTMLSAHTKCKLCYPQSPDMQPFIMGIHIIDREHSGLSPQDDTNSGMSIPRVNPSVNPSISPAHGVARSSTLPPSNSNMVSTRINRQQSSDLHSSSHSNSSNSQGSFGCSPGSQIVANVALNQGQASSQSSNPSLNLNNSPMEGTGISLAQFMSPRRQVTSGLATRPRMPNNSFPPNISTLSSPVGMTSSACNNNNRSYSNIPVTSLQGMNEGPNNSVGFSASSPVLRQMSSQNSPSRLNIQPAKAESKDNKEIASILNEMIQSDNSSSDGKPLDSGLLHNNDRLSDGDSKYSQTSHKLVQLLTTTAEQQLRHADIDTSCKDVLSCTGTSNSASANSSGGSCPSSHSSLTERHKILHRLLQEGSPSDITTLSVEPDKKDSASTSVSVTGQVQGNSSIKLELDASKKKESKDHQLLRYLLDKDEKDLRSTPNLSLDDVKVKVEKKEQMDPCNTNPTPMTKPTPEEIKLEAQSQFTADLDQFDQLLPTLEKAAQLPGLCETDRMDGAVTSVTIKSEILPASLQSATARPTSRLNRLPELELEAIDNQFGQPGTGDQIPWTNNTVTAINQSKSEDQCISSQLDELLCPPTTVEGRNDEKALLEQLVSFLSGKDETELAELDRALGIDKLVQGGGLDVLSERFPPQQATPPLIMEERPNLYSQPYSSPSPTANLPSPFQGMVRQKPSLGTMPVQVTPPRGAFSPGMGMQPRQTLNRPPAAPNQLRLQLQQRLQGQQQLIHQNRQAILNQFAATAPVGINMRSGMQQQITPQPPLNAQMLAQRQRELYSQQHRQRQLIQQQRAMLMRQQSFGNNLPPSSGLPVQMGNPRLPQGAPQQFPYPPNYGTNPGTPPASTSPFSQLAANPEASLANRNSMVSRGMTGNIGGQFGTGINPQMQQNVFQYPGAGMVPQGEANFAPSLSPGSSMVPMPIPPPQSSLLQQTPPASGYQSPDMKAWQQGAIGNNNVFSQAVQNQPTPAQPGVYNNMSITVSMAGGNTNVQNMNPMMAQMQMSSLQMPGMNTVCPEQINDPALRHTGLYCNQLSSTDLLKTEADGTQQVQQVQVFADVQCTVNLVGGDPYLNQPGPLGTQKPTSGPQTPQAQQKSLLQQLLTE
Chain of Steroidogenic factor 1 (Homo sapiens) (Q13285 whole entry, looked up, the tested form may be a part): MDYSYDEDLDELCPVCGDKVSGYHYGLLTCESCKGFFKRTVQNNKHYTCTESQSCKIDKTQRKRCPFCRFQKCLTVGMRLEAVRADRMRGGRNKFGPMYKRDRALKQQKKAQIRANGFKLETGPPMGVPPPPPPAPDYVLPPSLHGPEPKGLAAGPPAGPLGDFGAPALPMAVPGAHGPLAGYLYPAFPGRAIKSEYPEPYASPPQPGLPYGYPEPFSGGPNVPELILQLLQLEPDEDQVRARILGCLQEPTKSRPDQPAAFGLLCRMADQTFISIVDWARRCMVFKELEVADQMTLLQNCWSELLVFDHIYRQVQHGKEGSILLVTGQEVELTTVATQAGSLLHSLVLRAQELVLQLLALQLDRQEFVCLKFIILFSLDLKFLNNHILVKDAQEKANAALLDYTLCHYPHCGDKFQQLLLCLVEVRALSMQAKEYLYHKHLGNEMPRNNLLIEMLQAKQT
Chain of Nuclear receptor subfamily 5 group A member 2 (Homo sapiens) (O00482 whole entry, looked up): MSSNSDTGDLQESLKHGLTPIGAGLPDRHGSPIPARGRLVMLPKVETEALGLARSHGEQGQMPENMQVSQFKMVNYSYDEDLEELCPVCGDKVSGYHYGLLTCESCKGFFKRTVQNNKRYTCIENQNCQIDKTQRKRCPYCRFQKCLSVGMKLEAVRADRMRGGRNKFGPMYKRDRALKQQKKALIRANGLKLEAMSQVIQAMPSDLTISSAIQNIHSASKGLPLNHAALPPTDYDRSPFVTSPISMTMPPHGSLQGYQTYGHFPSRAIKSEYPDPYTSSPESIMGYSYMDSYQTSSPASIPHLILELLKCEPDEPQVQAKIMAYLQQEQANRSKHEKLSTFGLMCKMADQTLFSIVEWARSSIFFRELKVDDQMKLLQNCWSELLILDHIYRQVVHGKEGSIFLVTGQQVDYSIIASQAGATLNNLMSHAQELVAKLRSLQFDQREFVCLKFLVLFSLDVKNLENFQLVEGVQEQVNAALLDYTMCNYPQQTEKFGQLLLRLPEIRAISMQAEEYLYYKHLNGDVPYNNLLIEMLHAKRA
Chain of (Lyso)-N-acylphosphatidylethanolamine lipase (Mus musculus) (Q8VD66 whole entry, looked up): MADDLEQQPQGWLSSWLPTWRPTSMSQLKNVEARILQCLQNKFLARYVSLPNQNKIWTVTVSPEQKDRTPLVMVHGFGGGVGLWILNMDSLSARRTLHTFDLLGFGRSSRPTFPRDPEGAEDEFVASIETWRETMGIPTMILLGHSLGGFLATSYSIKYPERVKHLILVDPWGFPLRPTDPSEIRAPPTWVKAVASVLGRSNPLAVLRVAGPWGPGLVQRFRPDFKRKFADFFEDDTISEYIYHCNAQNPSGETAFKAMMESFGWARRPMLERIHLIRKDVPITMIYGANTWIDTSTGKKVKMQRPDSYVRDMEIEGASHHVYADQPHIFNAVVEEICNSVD

In the case of `C[C@H]1CN([C@@H](C)CO)C(=O)c2cc(-c3cccc(F)c3)cnc2O[C@@H]1CN(C)S(C)(=O)=O`, the inhibition (commonly the change of the read-out against control, counted positive when it falls) in [1] is -4.32%; in assay [2], -1.39%.
Regarding `O=C(Nc1ccc(OCc2ccccc2Cl)cc1)c1cccnc1`, the inhibition is -2.33% in assay [3], -5.23% in assay [4], 27% in assay [5] and 52.2% (active) in assay [6].
For the molecule `O=C(Nc1ccc(N2CCN(C(=O)c3ccco3)CC2)c(Cl)c1)c1cc2ccccc2o1`, the inhibition in assay [3] is -30.1%; in assay [4], 6.89%; in assay [5], 53.3% (active); in assay [6], 3.49%.
Turning to `N#Cc1cccc(NC(=O)COC(=O)c2ccccc2C(=O)c2ccc(Cl)c([N+](=O)[O-])c2)c1`, the inhibition in [7] was 63.2% (active); in assay [8] it was 37.4% (active).
In the case of `O=C1/C(=C\c2ccc([N+](=O)[O-])cc2)CS(=O)(=O)C/C1=C/c1ccc([N+](=O)[O-])cc1`, the inhibition is 2.1% in assay [9], 89.5% (active) in assay [10], 79.7% (active) in [11] and 70.2% (active) in assay [12].
Regarding `Cc1cccc2sc(N(CCCN(C)C)C(=O)CCS(=O)(=O)c3ccccc3)nc12`, the inhibition in assay [5] is 12%; in assay [6], 32.5%.
For `O=C(O)c1ccc2c(c1)C(=O)N(c1ccc(/C=C/C(=O)c3ccccc3)cc1)C2=O`, in assay [13], the inhibition was 0.6%. Besides, the results for the activation in [14] and in [15] were 1.47% and 0.05%, respectively.
Take `Cc1cccc(N2CCN(C(=O)c3cccc(S(=O)(=O)N4CCc5ccccc5C4)c3)CC2C)c1` (configuration not stated): the inhibition in assay [16] was 52%; in [17] it was 49%.
Regarding `S=C(NN=Cc1ccccn1)Nc1ccccn1`, the figures for the inhibition in [16] and in assay [17] were 79.5% (active) and 14.3%, respectively.
For `O=C(/C=C/c1ccc([N+](=O)[O-])o1)NNC(=O)c1ccc(F)cc1`, the inhibition in [16] is 83.5% (active); in [17] it was 18.6%; in assay [18], 27.6% (active); in assay [19] it was 44.5% (active); in [20], 104% (active).
In the case of `CCc1cc2c(NC3CCCC3)ncnc2s1`, the inhibition was 88.5% (active) in assay [16], 64% in assay [17], 5.31% in assay [21] and 29.9% in assay [22].
Turning to `CCOC(=O)N1CCN(C(=O)c2ccc(S(=O)(=O)Nc3cccc(C(F)(F)F)c3)cc2)CC1`, the inhibition in assay [16] was 65.8%; in [17] it was 47.3%.
The matching figures for `O=C(c1ccc(N2CCCC2=O)cc1)N1CCN(c2ccc(C(F)(F)F)cc2[N+](=O)[O-])CC1`: 93.2% (active) and 74.9% (active).
On to `CCCNc1ncnc2sc(C)c(C)c12`, for which the inhibition in assay [16] was 27.8%; in [17], 29.6%.
As to `Cc1cc(C(=O)NC2CCCc3c2cnn3-c2cccc(C)c2C)c(C)o1` (configuration not stated), the inhibition in assay [16] was 72.7% (active); in assay [17] it was 69.9%; in assay [21] it was -2%; in [22] it was 26.8%.
In the case of `CCN(CC)S(=O)(=O)c1ccc(N(C)Cc2ccc(C(F)(F)F)cc2)nc1`, the inhibition in assay [16] is 34.6%; in assay [17] it was 41.8%; in assay [21], -6.6%; in [22], 22.6%.
In the case of `CCOC(=O)N1CCN(C(=O)C2CCN(c3ncnc4c3sc3cccc(F)c34)CC2)CC1`, the inhibition in [16] was 92% (active); in assay [17], 70.3%; in assay [21], -7.67%; in assay [22], 27.1%.
Turning to `COc1cc(CC(=O)Nc2nc(-c3ccc(F)c(F)c3)cs2)cc(OC)c1OC`, the inhibition was 94.2% (active) in [16], 86.9% (active) in assay [17], -0.07% in assay [21] and 44.8% (active) in [22].
For `COc1ccc(CC(=O)Nc2nc(-c3ccc(F)c(F)c3)cs2)cc1OC`, the inhibition in assay [16] was 98% (active); in assay [17] it was 81.8% (active); in [21], 2.71%; in [22], 55.4% (active).
Take `CSc1nsc(SC)c1NC(=O)OC1CCCCC1`: the inhibition in assay [16] is -5.88%; in assay [17], -17.6%.
Regarding `N#C[C@]1(S(=O)(=O)c2ccccc2)C[C@@H]2ON=C(c3cccc(Br)c3)[C@@H]2C1`, the inhibition in assay [16] was 88.5% (active); in assay [17], 75.2% (active); in assay [21], 2.59%; in assay [22], 14.3%.
On to `O=[N+]([O-])c1ccc(NS(=O)(=O)c2ccccc2)c(Cl)c1`, for which the inhibition in assay [16] was 77.9% (active); in assay [17] it was 43.9%.
For `O=C(CSc1nc(Nc2ccccc2)nc(N2CCOCC2)n1)Nc1cc(Cl)ccc1O`, the figures for the inhibition in assay [16] and in [17] were 31.7% and 20.4%, respectively.
For the molecule `Cc1ccc(CS(=O)(=O)c2ncc(Cl)c(C(=O)Nc3nnc(C)s3)n2)cc1`, the inhibition was 30.6% in assay [16], -7.39% in assay [17], 27.1% in assay [5] and 55% (active) in [6].
As to `CCC(C)C(N=C1NS(=O)(=O)c2ccccc21)C(=O)N1CCC(C)CC1` (configuration not stated), the inhibition in [16] was 41%; in assay [17], -4.13%.
Take `COc1cccc(CNc2nc(NCc3ccccc3OC)nc3ccsc23)c1`: the inhibition in [16] was 82% (active); in assay [17] it was 61.6%; in assay [21] it was 2.96%; in [22], 18.9%.
Turning to `CC(=O)c1c(C)[nH]c(C(=O)COC(=O)c2cccc(S(=O)(=O)N(C)c3ccccc3)c2)c1C`, the inhibition in assay [16] is 23.8%; in assay [17], 73.4% (active).
For `COc1ccccc1-n1nnnc1S(=O)(=O)Cc1ccc(Cl)cc1`, the inhibition in assay [16] was 10.2%; in [17], 19%; in assay [9] it was 41.7% (active); in assay [10] it was 51.6% (active); in assay [11], 40.4%; in [12], 34.2% (active).
Regarding `c1ccc(C(=NNc2nc3ccccc3s2)c2ccccn2)cc1`, the inhibition in assay [16] was 22.6%; in [17], 11.6%.
The matching figures for `COCCNc1nc(-n2nc(C)cc2C)nc2sc3c(c12)CCCC3`: -8.21% and -32%.
